This note sets out measurements from PubChem BioAssay (NCATS).

For assay [1], the target named is Aldehyde dehydrogenase, mitochondrial (Homo sapiens) (UniProt P05091). As to the kind of experiment: qHTS for Inhibitors of the Aldehyde Dehydrogenase Family (ALDH2) Primary screen (AID 2061308). Note: nearly all actives have a fitted effect of over 55% in size.
Assay [2] has as its target Retinaldehyde dehydrogenase 3 (Homo sapiens) (UniProt P47895). Description: qHTS for Inhibitors of the Aldehyde Dehydrogenase Family (ALDH1A3) Primary screen (AID 2061315). In general terms: qHTS replaces the single test concentration by a dilution series.

Inconclusive results are not listed. Where a call stands in place of a potency, no number is given. Activity calls are given as the source filed them. Calls come from the whole dose curve; as a rule, active = well fitted curve in the direction sought with a large enough effect; inconclusive = small, poorly fitted or top-dose-only effect, or another doubt; inactive = no such curve, though single readings can be large; an effect the other way counts as inactive or inconclusive.

Turning to `CN1CCOc2ccc(S(=O)(=O)N3CCN(S(=O)(=O)c4c(F)cccc4F)CC3)cc21`, the Potency result in assay [1] and in assay [2] was “inactive” throughout.

With `CCOC(=O)C1CCN(C(=O)C(C)(C)NC(=O)Nc2ccc([N+](=O)[O-])cc2)CC1`, the Potency result in assay [1] and in assay [2] was “inactive” each time.

With `O=C(Nc1ccc(Cl)c(C(F)(F)F)c1)Nc1nnc(-c2ccncc2)s1`, the Potency entry in assay [1] and in assay [2] was “inactive” each time.

As to `CCCCCCNC(=O)Nc1nnc(-c2ccncc2)s1`, the Potency result in assay [1] and in assay [2] was “inactive” throughout.

In the case of `C=C(C)C(=O)OC1C(OC(C)=O)/C(C=O)=C\CC/C(CO)=C/C2OC(=O)C(=C)C21` (configuration not stated), the Potency entry in assay [1] and in assay [2] was “inactive” each time.

Take `COc1cccc2nc3sc(Nc4ccc5c(c4)CCC5)nn3c(=O)c12`: the Potency result in assay [1] and in assay [2] was “inactive” each time.

With `C[C@@H]1[C@H]2[C@H](O[C@@H]3O[C@H](CO)[C@@H](O)[C@H](O)[C@H]3O)OC=C(C(=O)O)[C@H]2C[C@@H]1O`, the Potency entry in assay [1] and in assay [2] was “inactive” each time.

Consider `O=C(Nc1cc(F)cc(F)c1)Nc1nnc(-c2ccncc2)s1`, for which the Potency entry in assay [1] and in assay [2] was “inactive” throughout.

With `Cn1nnnc1Sc1ncnc2scc(-c3ccc(C(F)(F)F)cc3)c12`, the Potency result in assay [1] and in assay [2] was “inactive” each time.

Take `CCOc1cc(C)c(Cl)cc1S(=O)(=O)n1cnc2ccccc21`: the Potency result in assay [1] and in assay [2] was “inactive” in each case.

Turning to `FC(F)(F)c1ccccc1-c1nc(NCc2ccccc2)c2ccccc2n1`, the Potency result in assay [1] and in assay [2] was “inactive” each time.

On to `COc1cc(O)c(C(CC(=O)N2CCCC(c3nc4ccccc4o3)C2)c2ccc3c(c2)OCO3)c(OC)c1` (configuration not stated), for which the Potency entry in assay [1] and in assay [2] was “inactive” each time.

On to `CC(=O)NC(c1cc(Cl)c2cccnc2c1O)C1CC1` (configuration not stated), for which the Potency result in assay [1] and in assay [2] was “inactive” each time.

In the case of `Cc1ccc(S(=O)(=O)Nc2cnccc2C(=O)Nc2ccc(S(=O)(=O)Nc3nccs3)cc2)cc1`, the Potency result in assay [1] and in assay [2] was “inactive” throughout.

Turning to `Cc1c(P(=S)(c2ccccc2)c2ccccc2)c2ccccc2n1C(=O)Cc1ccccc1`, the Potency entry in assay [1] and in assay [2] was “inactive” each time.

As to `CC(=O)/C=C/[C@H]1[C@](C)(O)[C@@H](O)[C@H](O)C2C(C)(C)CCC[C@@]21C` (some centres not stated), the Potency result in assay [1] and in assay [2] was “inactive” each time.

For `CN(C)C/C=C/C(=O)Nc1cccc(C(=O)Nc2ccc(Nc3nccc(-c4cccnc4)n3)cc2)c1`, the Potency entry in assay [1] and in assay [2] was “inactive” each time.

As to `COc1cc(F)c(S(=O)(=O)N2CCCN(S(=O)(=O)c3cccc(NC(C)=O)c3)CC2)c(F)c1`, the Potency result in assay [1] and in assay [2] was “inactive” each time.

`O=C(/C=C/c1ccccc1Cl)Nc1cccc([S+](=O)([O-])Nc2ccccc2F)c1`: the Potency result in assay [1] and in assay [2] was “inactive” each time.

In the case of `COc1cccc(NS(=O)(=O)c2ccc3c(c2)CCC(=O)N3)c1`, the Potency entry in assay [1] and in assay [2] was “inactive” throughout.

With `NC(=O)C1CCN(c2nc(-c3cccnc3)cs2)CC1`, the Potency result in assay [1] and in assay [2] was “inactive” each time.

Consider `Cc1cc2c(s1)c1c(C)nn(Cc3ccc(F)cc3)c(=O)c1n2C`, for which the Potency entry in assay [1] and in assay [2] was “inactive” throughout.

Take `CCCCC1CCC(C(=O)Nc2ccc(S(=O)(=O)Nc3nccs3)cc2)CC1` (configuration not stated): the Potency entry in assay [1] and in assay [2] was “inactive” each time.

In the case of `FC(F)(F)c1cccc(N2CCN(C(=S)Nc3ccccn3)CC2)c1`, the Potency result in assay [1] and in assay [2] was “inactive” each time.

Regarding `CC(C)c1ccccc1-c1nc2c(c(NCc3ccc(-c4cccnc4)cc3)n1)CNC2`, the Potency entry in assay [1] and in assay [2] was “inactive” each time.

For `O=C(Cc1nnc(CNC(=O)c2ccccc2)o1)Nc1cc(C(F)(F)F)ccc1Cl`, the Potency result in assay [1] and in assay [2] was “inactive” throughout.

For the compound `O=C(Nc1ccc(-c2nc3ccccc3[nH]2)cc1)c1ccc2n[nH]nc2c1`, the Potency result in assay [1] and in assay [2] was “inactive” in each case.

Regarding `CC(C)(C)OC(=O)Cc1nnc(CNC(=O)c2ccccc2)s1`, the Potency entry in assay [1] and in assay [2] was “inactive” each time.

As to `O=C(CSc1nnc(-c2cccc([S+](=O)([O-])N3CCCC3)c2)n1-c1ccccc1)Nc1cccc(F)c1`, the Potency entry in assay [1] and in assay [2] was “inactive” in each case.

For `O=C1NS(=O)(=O)c2cscc21`, the Potency result in assay [1] and in assay [2] was “inactive” in each case.

With `Cc1cc(NS(=O)(=O)c2ccc(NC(=O)CCc3ccc(Cl)c(Cl)c3)cc2)no1`, the Potency result in assay [1] and in assay [2] was “inactive” in each case.

`Cn1cc2ccc(-c3ccc4ncnc(NCc5cccs5)c4c3)cc2n1`: the Potency result in assay [1] and in assay [2] was “inactive” throughout.

As to `COc1ccc(C2=Nn3c(nnc3-c3ccccc3C(F)(F)F)SC2)cc1OC`, the Potency entry in assay [1] and in assay [2] was “inactive” each time.

As to `Cc1ccc(-c2cc(C(=O)Nc3ncco3)c3ccccc3n2)cc1C`, the Potency entry in assay [1] and in assay [2] was “inactive” each time.

With `O=C1c2ccccc2C(=O)N1c1cncc2ccccc12`, the Potency entry in assay [1] and in assay [2] was “inactive” throughout.

Turning to `N#CC1=C(Nc2nc3ccccc3o2)OC2=C(C(=O)CCC2)C1c1[nH]ncc1Cl` (configuration not stated), the Potency result in assay [1] and in assay [2] was “inactive” throughout.

On to `COc1ccc(-c2nnc(NC(=O)Nc3ccc4ccccc4c3)s2)cc1OC`, for which the Potency entry in assay [1] and in assay [2] was “inactive” each time.

For the compound `CC1=CC(=O)C2C(C)(C)CCCC2(C)C12CCC1(COC(=O)C1)O2` (configuration not stated), the Potency result in assay [1] and in assay [2] was “inactive” in each case.

For the compound `CC(=O)Nc1sc2c(c1-c1ccc3c(c1)OCCCO3)CCNC2`, the Potency result in assay [1] and in assay [2] was “inactive” throughout.

As to `O=C1CCCC2=C1C(c1ncccc1C(F)(F)F)N=C(Nc1nc3ccccc3o1)N2` (configuration not stated), the Potency result in assay [1] and in assay [2] was “inactive” throughout.

In the case of `Cc1cc(NS(=O)(=O)c2ccc(NC(=O)Cc3ccc(F)c(Cl)c3)cc2)no1`, the Potency entry in assay [1] and in assay [2] was “inactive” in each case.
